According to PubChem BioAssay AID1159580 (chemical genetic matrix, 2015):
Where “and” joins values, the source holds several entries; their conditions need not be identical. Equal entries are not always repeated. Out of some 5,500 compounds screened, about 2,000 (36%) were called active. About 18% were inconclusive and are not listed. Cut-off read from the data, not from the text of the source: active = normalized growth mostly below about 0.91 (no sharp cut-off); inconclusive = no clear call, values can overlap the other calls; inactive = mostly above about 0.92. This is one part of the list.

Test: chemical genetic growth profiling, strain panel (AID 1159580);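 note: tested at 20 µM; growth read once vehicle control cultures reached saturation at 30 °C; 1 = growth at the plate median or of vehicle wells; lower values mean less growth of the strain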
Details: S. cerevisiae deletion strains, growth OD

Measured: normalized growth

N[C@@H]1[C@@H](O)[C@H](O)[C@@H](CO)O[C@H]1O
inactive: locus YAL021C, strain ccr4, stronger effect = lower value 1.03 | locus YAL026C, strain drs2, stronger effect = lower value 1.01 | locus YAL030W, strain snc1, stronger effect = lower value 1.02 | locus YBL061C, strain skt5, stronger effect = lower value 1.03 | locus YBR009C, strain hhf1, stronger effect = lower value 1.02 | locus YBR021W, strain FUR4, stronger effect = lower value 1.01 | locus YBR023C, strain chs3, stronger effect = lower value 1.02 | locus YBR171W, strain sec66, stronger effect = lower value 1.04 | locus YBR229C, strain ROT2, stronger effect = lower value 1.01 | locus YBR231C, strain swc5, stronger effect = lower value 1.02 | locus YBR279W, strain paf1, stronger effect = lower value 1.03 | locus YCL011C, strain gbp2, stronger effect = lower value 1.02 | locus YCL016C, strain dcc1, stronger effect = lower value 1.02 | locus YCL029C, strain bik1, stronger effect = lower value 0.998 | locus YCL061C, strain MRC1, stronger effect = lower value 1.03 | locus YCL069W, strain vba3, stronger effect = lower value 1.02 | locus YCR088W, strain abp1, stronger effect = lower value 1.02 | locus YDL005C, strain med2, stronger effect = lower value 1.02 | locus YDL035C, strain GPR1, stronger effect = lower value 1 | locus YDL040C, strain nat1, stronger effect = lower value 1.01 | locus YDL074C, strain BRE1, stronger effect = lower value 1 | locus YDL101C, strain DUN1, stronger effect = lower value 1.01 | locus YDL185W, strain tfp1, stronger effect = lower value 1.01 | locus YDL192W, strain arf1, stronger effect = lower value 1.02 | locus YDR001C, strain nth1, stronger effect = lower value 1.02 | locus YDR069C, strain doa4, stronger effect = lower value 1.02 | locus YDR101C, strain arx1, stronger effect = lower value 0.975 | locus YDR137W, strain rgp1, stronger effect = lower value 1.03 | locus YDR150W, strain NUM1, stronger effect = lower value 1 | locus YDR159W, strain sac3, stronger effect = lower value 1.03 | locus YDR162C, strain NBP2, stronger effect = lower value 1 | locus YDR195W, strain ref2 1.04 | locus YDR297W, strain sur2, stronger effect = lower value 1.01 | locus YDR318W, strain mcm21, stronger effect = lower value 1 | locus YDR334W, strain swr1, stronger effect = lower value 1.02 | locus YDR335W, strain msn5, stronger effect = lower value 1.03 | locus YDR388W, stronger effect = lower value 1 | locus YDR392W, strain spt3, stronger effect = lower value 1 | locus YDR502C, strain sam2, stronger effect = lower value 1.01 | locus YEL003W, strain gim4, stronger effect = lower value 1.02 | locus YEL037C, strain rad23, stronger effect = lower value 1.02 | locus YEL061C, strain CIN8 (second series), stronger effect = lower value 1.02 | locus YEL061C, strain CIN8, stronger effect = lower value 1.02 | locus YER015W, strain faa2, stronger effect = lower value 1.03 | locus YER016W, strain bim1, stronger effect = lower value 1.01 | locus YER110C, stronger effect = lower value 1 | locus YER111C, strain swi4, stronger effect = lower value 1.03 | locus YER155C, strain BEM2 (second series), stronger effect = lower value 1.05 | locus YER155C, strain BEM2, stronger effect = lower value 1 | locus YER167W, strain BCK2, stronger effect = lower value 1.01 | locus YFR010W, strain ubp6, stronger effect = lower value 1.01 | locus YGL078C, strain dbp3, stronger effect = lower value 1.01 | locus YGL086W, strain mad1, stronger effect = lower value 0.999 | locus YGL167C, strain pmr1, stronger effect = lower value 1.03 | locus YGL173C, strain kem1, stronger effect = lower value 1.03 | locus YGL227W, strain vid30, stronger effect = lower value 1.02 | locus YGL240W, strain doc1, stronger effect = lower value 1.04 | locus YGL248W, strain PDE1, stronger effect = lower value 1.01 | locus YGL253W, strain hxk2, stronger effect = lower value 1.02 | locus YGR078C, strain PAC10, stronger effect = lower value 1 | locus YGR135W, strain pre9, stronger effect = lower value 1.05 | locus YGR229C, strain SMI1, stronger effect = lower value 1 | locus YGR252W, strain gcn5, stronger effect = lower value 1.01 | locus YHR013C, strain ard1, stronger effect = lower value 1.06 | locus YHR027C, strain rpn1, stronger effect = lower value 1.06 | locus YHR030C, strain SLT2, stronger effect = lower value 1 and 0.98 | locus YHR079C, strain IRE1 (second series), stronger effect = lower value 1.01 | locus YHR079C, strain IRE1, stronger effect = lower value 0.968 | locus YHR094C, strain hxt1, stronger effect = lower value 0.998 | locus YHR129C, strain ARP1, stronger effect = lower value 0.994 | locus YHR142W, strain chs7, stronger effect = lower value 1.01 | locus YHR200W, strain rpn10, stronger effect = lower value 1.01 | locus YIL066C, strain RNR3, stronger effect = lower value 1 | locus YIL073C, strain SPO22, stronger effect = lower value 1.04 | locus YIL125W, strain kgd1, stronger effect = lower value 1.01 | locus YIR030C, strain dcg1, stronger effect = lower value 1.01 | locus YJL092W, strain hpr5, stronger effect = lower value 1.03 | locus YJL095W, strain BCK1 (second series), stronger effect = lower value 1.01 | locus YJL095W, strain BCK1, stronger effect = lower value 1.01 and 0.986 | locus YJL115W, strain asf1, stronger effect = lower value 1.03 | locus YJL129C, strain trk1, stronger effect = lower value 1.04 | locus YJL134W, strain LCB3, stronger effect = lower value 1.01 | locus YJL154C, strain vps35, stronger effect = lower value 1.02 | locus YJL164C, strain tpk1, stronger effect = lower value 1.04 | locus YJL166W, strain qcr8, stronger effect = lower value 1.03 | locus YJL168C, strain set2, stronger effect = lower value 1 | locus YJL187C, strain SWE1 (second series), stronger effect = lower value 1 | locus YJL187C, strain SWE1, stronger effect = lower value 1.01 | locus YJR043C, strain POL32, stronger effect = lower value 0.992 | locus YJR066W, strain TOR1, stronger effect = lower value 0.937 | locus YJR075W, strain HOC1, stronger effect = lower value 1 | locus YKL009W, strain mrt4, stronger effect = lower value 1.01 | locus YKL068W, stronger effect = lower value 1 | locus YKL085W, strain MDH1 (second series), stronger effect = lower value 1.01 | locus YKL085W, strain MDH1, stronger effect = lower value 1.01 | locus YKL160W, strain elf1, stronger effect = lower value 1.04 | locus YKR001C, strain vps1, stronger effect = lower value 0.993 | locus YKR026C, strain gcn3, stronger effect = lower value 1.02 | locus YKR091W, strain srl3, stronger effect = lower value 1.02 | locus YLL001W, strain dnm1, stronger effect = lower value 1.03 | locus YLL026W, stronger effect = lower value 1.01 | locus YLL041C, strain sdh2, stronger effect = lower value 1.01 | locus YLR027C, strain aat2, stronger effect = lower value 1.01 | locus YLR039C, strain RIC1, stronger effect = lower value 1.05 | locus YLR058C, strain SHM2, stronger effect = lower value 1.01 | locus YLR102C, strain apc9, stronger effect = lower value 1 | locus YLR113W, strain HOG1, stronger effect = lower value 0.985 | locus YLR221C, strain rsa3, stronger effect = lower value 1.03 | locus YLR258W, strain gsy2, stronger effect = lower value 1.02 | locus YLR262C, strain YPT6 (second series), stronger effect = lower value 1.06 | locus YLR262C, strain YPT6, stronger effect = lower value 1.02 | locus YLR268W, strain sec22, stronger effect = lower value 1.01 | locus YLR320W, strain mms22, stronger effect = lower value 1.05 | locus YLR330W, strain CHS5, stronger effect = lower value 1 | locus YLR342W, strain FKS1 (second series), stronger effect = lower value 1.01 | locus YLR342W, strain FKS1, stronger effect = lower value 1.02 | locus YLR357W, strain rsc2, stronger effect = lower value 1.05 | locus YLR370C, strain arc18, stronger effect = lower value 1.02 | locus YLR371W, strain rom2, stronger effect = lower value 0.991 | locus YLR384C, strain iki3, stronger effect = lower value 1.03 | locus YLR418C, strain cdc73, stronger effect = lower value 1.01 | locus YML016C, strain PPZ1, stronger effect = lower value 1 | locus YML032C, strain rad52, stronger effect = lower value 0.994 | locus YML120C, strain ndi1, stronger effect = lower value 1.03 | locus YML124C, strain tub3, stronger effect = lower value 1.01 | locus YMR058W, strain fet3, stronger effect = lower value 1.02 | locus YMR078C, strain ctf18, stronger effect = lower value 1.01 | locus YMR125W, strain sto1, stronger effect = lower value 1.04 | locus YMR129W, stronger effect = lower value 1.01 | locus YMR205C, strain PFK2, stronger effect = lower value 1.04 | locus YMR223W, strain ubp8, stronger effect = lower value 1.02 | locus YMR231W, strain pep5, stronger effect = lower value 1.02 | locus YMR307W, strain GAS1, stronger effect = lower value 1.01 | locus YNL067W, strain RPL9B, stronger effect = lower value 1.01 | locus YNL071W, strain lat1, stronger effect = lower value 1.03 | locus YNL183C, strain NPR1, stronger effect = lower value 0.962 | locus YNL209W, strain ssb2, stronger effect = lower value 1.01 | locus YNL233W, strain BNI4, stronger effect = lower value 1.01 | locus YNL248C, strain rpa49, stronger effect = lower value 1.03 | locus YNL250W, strain rad50, stronger effect = lower value 1.05 | locus YNL271C, strain bni1, stronger effect = lower value 1.02 | locus YNL298W, strain CLA4, stronger effect = lower value 1.01 | locus YNL307C, strain MCK1, stronger effect = lower value 1.01 | locus YNL322C, strain KRE1 (second series), stronger effect = lower value 1.04 | locus YNL322C, strain KRE1, stronger effect = lower value 1 | locus YNR049C, strain mso1, stronger effect = lower value 1.02 | locus YNR052C, strain pop2, stronger effect = lower value 1.01 | locus YOL006C, strain TOP1, stronger effect = lower value 1.05 | locus YOL012C, strain htz1 0.886 | locus YOL147C, strain pex11, stronger effect = lower value 1.01 | locus YOR001W, strain rrp6, stronger effect = lower value 1.04 | locus YOR061W, strain CKA2, stronger effect = lower value 1 | locus YOR069W, strain VPS5, stronger effect = lower value 1.01 | locus YOR070C, strain gyp1, stronger effect = lower value 1.03 | locus YOR080W, strain dia2, stronger effect = lower value 1.04 | locus YOR083W, strain WHI5, stronger effect = lower value 1.04 | locus YOR106W, strain vam3, stronger effect = lower value 1.06 | locus YOR136W, strain idh2, stronger effect = lower value 1.01 | locus YOR144C, strain elg1, stronger effect = lower value 1 | locus YOR184W, strain ser1, stronger effect = lower value 1.01 | locus YOR231W, strain MKK1, stronger effect = lower value 1 | locus YOR265W, strain rbl2, stronger effect = lower value 1.06 | locus YOR270C, strain vph1, stronger effect = lower value 1.08 | locus YOR290C, strain snf2, stronger effect = lower value 0.979 | locus YOR316C, strain cot1, stronger effect = lower value 1.01 | locus YPL051W, strain arl3, stronger effect = lower value 1.03 | locus YPL078C, strain atp4, stronger effect = lower value 1.03 | locus YPL106C, strain sse1, stronger effect = lower value 1.03 | locus YPL240C, strain hsp82, stronger effect = lower value 1.02 | locus YPL256C, strain CLN2, stronger effect = lower value 0.985 | locus YPR119W, strain clb2, stronger effect = lower value 1.01 | locus YPR141C, strain kar3, stronger effect = lower value 1.01 | locus YPR163C, strain tif3, stronger effect = lower value 1.01 | locus YPR167C, strain met16, stronger effect = lower value 1.01 | strain wtn01, stronger effect = lower value 1.02
